ROMK primary – modulates human ROMK potassium channel activity. hit rate 2% among 130,000. AID 1918. Tet-inducible ROMK, thallium flux fluorescence; actives lie on both sides. B-score at 10 µM;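 active means signal ratio slope over the read window, or its plate-corrected B-score, at least 3 SD from the plate mean, either direction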;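 further: B-score of the F/F0 ratio slope over 7 to 12 s after thallium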
S1P4 antagonist – antagonists of human S1P4 receptor; O95977; S1P4-expressing cells, antagonist mode, reporter read-out; inhibition, % at 4.98 µM; hit rate 0.26% among 220,000; AID 1510; in the data active means inhibition above about 29%
S1P4 ag – agonists of human S1P4 receptor; S1P4-expressing cell line, agonist reporter assay; O95977; hit rate 0.35% among 220,000; activation, % at 4.98 µM; in the data active means activation above about 11%
KCC2 mod – modulators of human KCC2 chloride dependent transport; KCC2 cells, thallium flux FluoZin-2 fluorescence; B-score of Tl+ flux slope (higher = more flux/activation; lower = inhibition) at 10 µM; hit rate 2.2% among 190,000; AID 1456;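 active means thallium flux slope and its plate-corrected score both differing from the plate sample mean at a set confidence after two filtering rounds, in either direction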;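 further: slope of fluorescence scaled to starting intensity during 10 to 20 s after thallium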
Target sequence (Q9H2X9 whole entry, looked up): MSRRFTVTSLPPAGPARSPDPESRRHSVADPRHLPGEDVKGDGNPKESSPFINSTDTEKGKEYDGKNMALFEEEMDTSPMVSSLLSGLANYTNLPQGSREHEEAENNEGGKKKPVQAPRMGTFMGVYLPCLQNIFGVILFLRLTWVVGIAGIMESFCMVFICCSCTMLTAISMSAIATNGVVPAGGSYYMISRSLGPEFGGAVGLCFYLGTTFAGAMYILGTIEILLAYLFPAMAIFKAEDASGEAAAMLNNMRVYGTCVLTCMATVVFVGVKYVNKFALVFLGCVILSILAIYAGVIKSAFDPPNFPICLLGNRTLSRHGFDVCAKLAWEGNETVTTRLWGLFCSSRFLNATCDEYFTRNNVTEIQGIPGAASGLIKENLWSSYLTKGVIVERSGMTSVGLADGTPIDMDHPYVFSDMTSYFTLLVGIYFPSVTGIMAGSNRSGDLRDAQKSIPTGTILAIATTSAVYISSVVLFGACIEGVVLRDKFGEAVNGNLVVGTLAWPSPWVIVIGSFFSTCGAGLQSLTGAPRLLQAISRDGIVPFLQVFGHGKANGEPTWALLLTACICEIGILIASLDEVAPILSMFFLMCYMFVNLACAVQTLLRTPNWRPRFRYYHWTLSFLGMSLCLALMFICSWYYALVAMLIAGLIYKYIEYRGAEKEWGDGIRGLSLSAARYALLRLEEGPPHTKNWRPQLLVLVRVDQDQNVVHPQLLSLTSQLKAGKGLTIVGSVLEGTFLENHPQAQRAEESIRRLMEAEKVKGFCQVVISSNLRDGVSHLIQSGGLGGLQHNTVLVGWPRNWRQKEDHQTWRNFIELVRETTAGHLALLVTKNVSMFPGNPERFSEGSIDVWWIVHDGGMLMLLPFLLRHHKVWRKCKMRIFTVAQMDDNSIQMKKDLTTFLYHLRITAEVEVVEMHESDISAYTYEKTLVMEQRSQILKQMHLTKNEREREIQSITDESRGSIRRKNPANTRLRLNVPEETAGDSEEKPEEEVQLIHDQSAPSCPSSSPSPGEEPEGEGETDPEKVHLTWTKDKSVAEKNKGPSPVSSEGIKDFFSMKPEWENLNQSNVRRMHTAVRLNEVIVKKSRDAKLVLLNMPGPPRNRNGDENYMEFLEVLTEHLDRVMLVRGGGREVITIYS
RAM network inh – yeast RAM network inhibition; S. cerevisiae dse1pr::URA3 reporter, 5-FOA growth OD615, 2 d; analog-sensitive cbk1-as2 kinase mutant strain; inhibition, % at 50 µM; AID 868; hit rate 1.8% among 190,000;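 active means inhibition above a set limit, 3 SD over mean compound inhibition, cut at about 8.4% in these data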;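 further: inhibition rescues growth on 5-FOA so higher OD means more RAM inhibition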
S1P3 antag – antagonists of human S1P3 receptor. Q99500. CHO S1P3 NFAT-BLA reporter, FRET fluorescence, antagonist mode. inhibition, % at 4.98 µM. hit rate 0.27% among 170,000. AID 485;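 active means inhibition above the plate cutoff, the mean inhibition of test wells on that plate plus 3 SD, cut at about 28% in these data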;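 further: cells challenged with S1P at its EC80 of 0.8 µM; blue over green emission ratio from cleaved BLA substrate after 4 h stimulation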
KCC2 secondary – KCC2 (human) modulation, secondary assay. normalised thallium flux (F/F0 slope) at 10 µM. shares compounds with KCC2 mod. HEK293-KCC2, thallium flux, FluoZin2 fluorescence; hits give high values. hit rate 15% among 3,700;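 active means thallium flux slope above the same plate's solvent-only control mean plus 3 SD; inconclusive means the two replicate wells disagree; inactive means no significant difference from solvent-only control wells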
KCC2 bumet counter – thallium flux despite bumetanide block in KCC2 cells, secondary assay 3. shares compounds with KCC2 mod. HEK293-KCC2 + bumetanide/ouabain, thallium flux FluoZin2; hits give high values. normalized thallium flux at 10 µM. hit rate 49% among 3,700. AID 1714;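 active means thallium entry rate above the same plate's blocked-transporter control wells by more than 3 SD; inconclusive means the two repeat wells disagree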;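 further: raw slope of fluorescence over initial fluorescence between 10 and 20 s after thallium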
KCC2 secondary2 – confirmation of human KCC2 transport modulators | shares compounds with KCC2 mod | HEK293-KCC2, thallium flux FluoZin2 fluorescence; actives lie on both sides; F/F0 rise rate, 10–20 s post-thallium | normalized thallium flux at 10 µM | hit rate 23% among 3,700 | AID 1715;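 active means thallium flux slope more than 3 SD above or below the plate's solvent-only control mean, mostly below; inconclusive means the two repeat wells disagreed; inactive means no significant shift from solvent-only controls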
HEK counter1 – parental HEK flux effect, counter-screen. shares compounds with KCC2 mod. hit rate 46% among 3,700. HEK293 parental cells, thallium flux FluoZin2, ouabain; baseline-ratio fluorescence slope, 10–20 s after thallium. thallium flux rate (normalised fluorescence) at 10 µM;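 active means thallium flux rate significantly above the same plate's solvent-only control wells, beyond their mean plus 3 SD; inconclusive means the two replicate wells gave conflicting results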
KCC2 retest ouab – confirmation of human KCC2 modulators with ouabain | raw Tl+ flux slope (below DMSO = inhibition, above = activation) at 10 µM | hit rate 48% among 3,700 | HEK293-KCC2, thallium flux FluoZin2 fluorescence; bidirectional: low = inhibitor, high = activator | shares compounds with KCC2 mod;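 active means thallium flux slope beyond 3 SD from same-plate DMSO control mean in most replicates, usually higher, sometimes lower; inconclusive means repeat tests gave conflicting results; inactive means no significant difference from controls in most replicates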;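 further: slope of initial-normalized fluorescence between seconds 10 and 20 after thallium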
HEK counter2 – parental HEK flux effect, counter-screen 2 | hit rate 33% among 3,700 | thallium flux slope at 10 µM | HEK293 parental, thallium flux FluoZin-2 fluorescence slope | AID 1718 | shares compounds with KCC2 mod;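 active means thallium flux slope above the same plate's solvent-control mean plus 3 SD in both duplicate wells; inconclusive means duplicate wells that disagreed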;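 further: run without ouabain in cells lacking the KCC2 cotransporter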
Large screens that a line does not name were inactive (follow-up assays come after a bar, where shown). Shown are actives, neighbours in structure and some others; about 5.1% of the full set was active somewhere.

CCNC(=S)N=Nc1c(O)[nH]c2ccc(C(C)C)cc12	KCC2 mod 10 | KCC2 secondary inconclusive | KCC2 bumet counter 0.021 | KCC2 secondary2 inactive | HEK counter1 0.022 | KCC2 retest ouab 0.026 | HEK counter2 0.016
CCN(C(=O)CSc1nnc(-c2cccs2)n1CC)C1CCS(=O)(=O)C1 (stereo unspecified)	none (no result: ROMK primary, RAM network inh)
Cc1ccc(S(=O)(=O)/N=C(/NC(=S)Nc2cccc(C)c2)c2ccccc2)cc1	KCC2 mod 20.2 (no result: S1P3 antag) | KCC2 secondary inactive | KCC2 bumet counter 0.0301 | KCC2 secondary2 0.0421 | HEK counter1 0.0225 | KCC2 retest ouab 0.0354 | HEK counter2 0.0243
COc1cccc(C(=O)NNC(=O)c2sccc2-n2cccc2)c1	KCC2 mod 5.9 | KCC2 secondary inactive | KCC2 bumet counter 0.012 | KCC2 secondary2 inactive | HEK counter1 0.012 | KCC2 retest ouab inactive | HEK counter2 0.014
Cc1cc(=O)oc2cc(OCC(=O)OCC(=O)N(C)C3CCS(=O)(=O)C3)ccc12 (stereo unspecified)	none (no result: ROMK primary, RAM network inh)
COc1ccc(NC(=O)CSc2nnc(Cc3ccccc3)o2)c(OC)c1	KCC2 mod -3.9 | KCC2 secondary inactive | KCC2 bumet counter inactive | KCC2 secondary2 inactive | HEK counter1 inconclusive | KCC2 retest ouab 0.014 | HEK counter2 inactive
COc1ccc(/C=C/C(=O)NC(=S)NNC(=O)c2cccnc2)cc1	none
CCn1c(SCC(=O)Nc2ccc3c(c2)OCO3)nc2c(c1=O)SC(C)C2 (stereo unspecified)	none (no result: ROMK primary)
S=c1[nH]c(-c2ccccc2)cn1/N=C/c1cccc2ccccc12	KCC2 mod 57.8 | KCC2 secondary inactive | KCC2 bumet counter 0.0792 | KCC2 secondary2 0.0774 | HEK counter1 0.0778 | KCC2 retest ouab 0.0863 | HEK counter2 0.0698
CN(CCO)c1cc(Sc2nc3ccccc3s2)c2nonc2c1[N+](=O)[O-]	none (no result: ROMK primary, KCC2 mod, S1P3 antag) | KCC2 secondary inactive | KCC2 bumet counter 0.015 | KCC2 secondary2 inactive | HEK counter1 0.0143 | KCC2 retest ouab inconclusive | HEK counter2 0.0169
CC(NC(=O)CCSc1nc(-c2ccc3c(c2)OCO3)cc(C(F)(F)F)n1)c1ccccc1 (stereo unspecified)	none (no result: ROMK primary, S1P3 antag)
COc1ccc(-c2cc(C(=O)N3CCN(Cc4ccccc4)CC3)no2)cc1OC	KCC2 mod -3.35 (no result: ROMK primary) | KCC2 secondary inactive | KCC2 bumet counter inconclusive | KCC2 secondary2 0.0219 | HEK counter1 inactive | KCC2 retest ouab inactive | HEK counter2 inactive
N#CCCN(CCC#N)S(=O)(=O)c1ccc(C(=O)Nc2nc(-c3ccccc3)c(C(=O)c3ccccc3)s2)cc1	none (no result: ROMK primary, RAM network inh)
COc1cc(/C=N/NC(=O)c2ccc(F)cc2)ccc1OC(=O)c1ccco1	none
N#C/C(=C\c1ccc(O)c([N+](=O)[O-])c1)c1nc2ccccc2s1	KCC2 mod -6.21 | KCC2 secondary inactive | KCC2 bumet counter inactive | KCC2 secondary2 inactive | HEK counter1 inactive | KCC2 retest ouab 0.0133 | HEK counter2 inactive
C=CCNc1ncnc2sc(SC)nc12	none (no result: ROMK primary, RAM network inh)
O=C(N/N=C/c1ccc(Br)s1)c1cccs1	KCC2 mod 112 (no result: ROMK primary, RAM network inh) | KCC2 secondary 0.014 | KCC2 bumet counter 0.086 | KCC2 secondary2 inactive | HEK counter1 0.0405 | KCC2 retest ouab 0.0491 | HEK counter2 0.0336
COc1ccc(-c2cc(C(=O)N3CCc4ccccc4C3)no2)cc1	none
C=CCn1c(SCC(=O)NC(=O)c2cccn2C)nc2ccccc2c1=O	none (no result: ROMK primary)
C=CCN(CC=C)C(=S)NC(=O)/C=C/c1ccccc1	KCC2 mod 8.9 | KCC2 secondary inactive | KCC2 bumet counter 0.023 | KCC2 secondary2 inactive | HEK counter1 0.02 | KCC2 retest ouab 0.029 | HEK counter2 0.02
O=C(CCN1CCCCCC1)c1ccccc1	none (no result: ROMK primary, S1P3 antag)
Cc1ccc(S(=O)(=O)Nc2ccccc2-c2ccccc2NS(=O)(=O)c2ccc(C)cc2)cc1	none (no result: ROMK primary, KCC2 mod, S1P3 antag)
CC(C)c1ccc2[nH]c(O)c(N=NC(=S)NCCc3ccccc3)c2c1	none (no result: ROMK primary)
CC(Oc1ccc(Cl)cc1Cl)c1ccnc(N)n1 (stereo unspecified)	KCC2 mod -2.9 | KCC2 secondary inactive | KCC2 bumet counter inactive | KCC2 secondary2 inactive | HEK counter1 inactive | KCC2 retest ouab inactive | HEK counter2 inactive
C/C(=N\NC(=S)NCc1ccccc1)c1ccco1	KCC2 mod 13 | KCC2 secondary inactive | KCC2 bumet counter 0.019 | KCC2 secondary2 inactive | HEK counter1 inconclusive | KCC2 retest ouab 0.029 | HEK counter2 inactive
O=C(C1CCC(Cn2c(=S)[nH]c3ccccc3c2=O)CC1)N1CCN(c2ccccc2)CC1 (stereo unspecified)	none (no result: ROMK primary, RAM network inh)
N#CC(c1ccc(Cl)cc1)c1ccc2c(C(F)(F)F)cc(C(F)(F)F)nc2n1 (stereo unspecified)	KCC2 mod 22 (no result: S1P3 antag) | KCC2 secondary 0.024 | KCC2 bumet counter 0.14 | KCC2 secondary2 inactive | HEK counter1 0.054 | KCC2 retest ouab 0.067 | HEK counter2 0.015
O=C(CCC1N=C2c3ccccc3N=C(SCc3ccc(F)cc3)N2C1=O)NCc1ccco1 (stereo unspecified)	none
CC1(C)Cc2c(sc(NC(=O)C3CC(Cl)=CCC3C(=O)O)c2C#N)CO1 (stereo unspecified)	none (no result: KCC2 mod)
COc1ccc2nc(NNC(=O)C3COc4ccccc4O3)sc2c1 (stereo unspecified)	KCC2 mod 5.07 | KCC2 secondary inactive | KCC2 bumet counter 0.0198 | KCC2 secondary2 inactive | HEK counter1 0.0109 | KCC2 retest ouab inconclusive | HEK counter2 inactive
CN(CCc1ccccn1)C(=O)c1nn2c(C(F)(F)F)cc(-c3ccco3)nc2c1Cl	KCC2 mod -5.2 | KCC2 secondary inactive | KCC2 bumet counter inactive | KCC2 secondary2 inactive | HEK counter1 inactive | KCC2 retest ouab 0.014 | HEK counter2 inactive
NC(CSCc1cccc(Br)c1)C(=O)O (stereo unspecified)	none (no result: KCC2 mod)
O=C(CSc1nnc(-c2c[nH]c3ccccc23)o1)N1CCCCC1	KCC2 mod -3.1 (no result: ROMK primary) | KCC2 secondary inactive | KCC2 bumet counter inconclusive | KCC2 secondary2 0.029 | HEK counter1 inactive | KCC2 retest ouab 0.021 | HEK counter2 inactive
COC(=O)C1C(=O)C2=C(CC1C)NC(C)=C(C(=O)OC(C)C)C2c1ccc(C)o1 (stereo unspecified)	none (no result: KCC2 mod, S1P3 antag) | KCC2 secondary inactive | KCC2 bumet counter inactive | KCC2 secondary2 inactive | HEK counter1 inactive | KCC2 retest ouab inactive | HEK counter2 inactive

High-throughput results deposited in PubChem BioAssay by several laboratories.
